This passage reports fold change and outcome results from PubChem BioAssay AID1259240 (Keith Lab, Institute of Cancer Science, University of …, 2017).

Activity calls are given as the source filed them. Cut-off read from the data, not from the text of the source: active = fold change mostly below about -2 (no sharp cut-off); inactive = mostly above about -1.8.

The nature of the test: TERT promoter activity modulators, primary screen, cell-based, luciferase reporter, human (AID 1259240). Conditions: A2780 TERT promoter luciferase reporter, 16 h; at 20 µM, fold versus average of vehicle-only wells. A general note: In a reporter assay the amount or activity of a reporter protein is the signal.
In the case of `CS(=O)(=O)Nc1ccc(Cl)c2cccnc12`, the fold change is -2.8 (active).

`O=C1c2cccnc2C(=O)N1CNc1ccc(Cl)cc1`: the fold change is 1.07 (inactive).

Consider `COc1cccc(C2C(C#N)=C(N)Oc3n[nH]c(-c4ccc(Br)cc4)c32)c1OC` (stereo not given), for which the fold change was -1.08 (inactive).

For the compound `CCOC(=O)C1=C(CS(=O)(=O)c2ccc(F)cc2)NC(=O)NC1c1cc(OC)ccc1OC` (stereo not given), the fold change was 1.65 (inactive).

Take `Cc1ccc(-n2c(C)cc(/C=C3/SC(=S)N(CC(=O)O)C3=O)c2C)cc1`: the fold change is -5.22 (active).

Consider `CCCCN(C)C(=O)Cn1ncc2c3ccccc3n(C)c2c1=O`, for which the fold change is 1.16 (inactive).

For `COc1ccc(-n2c(C)c(C(C)=O)c3cc(OCC(N)=O)ccc32)cc1`, the fold change was -1.38 (inactive).

Take `CCN1CCCC1CNC(=O)CN1C(=O)COc2ccc(S(=O)(=O)N3CCC(C)CC3)cc21` (stereo not given): the fold change is 1.28 (inactive).

Consider `Cc1cc(=O)n2[nH]c(NC(=O)c3cccs3)nc2n1`, for which the fold change is -1.29 (inactive).

Take `Cc1ccc2c(C)nc(NC3=NCN(C4CCCC4)CN3)nc2c1`: the fold change was -2 (inactive).

Consider `O=C(Nc1nccs1)c1cc2ccccc2c(=O)s1`, for which the fold change was -1.86 (inactive).

In the case of `CCS(=O)(=O)Nc1cccc(C2=NN(S(C)(=O)=O)C(c3cccs3)C2)c1` (stereo not given), the fold change was -1.32 (inactive).

`CCn1c(SCC(=O)Nc2nnc(C)s2)nnc1-c1c[nH]c2ccccc12`: the outcome was inactive.

Turning to `Cc1cc(C)c(Cn2c3ccccc3c3cnn(CC(=O)NCC4CCCO4)c(=O)c32)c(C)c1` (stereo not given), the fold change is -1.24 (inactive).

For `C=CCn1c(SCC(=O)N2CCCCC2)nc2sc3c(c2c1=O)CCC3`, the fold change is -1.53 (inactive).

As for `CC1CCCN(C(=O)c2ccc3c(=O)n4c(nc3c2)CCCCC4)C1` (stereo not given), the fold change is 1.14 (inactive).

Take `Cc1cc(NC(=O)CSCc2nc(-c3cccc(Cl)c3)oc2C)no1`: the fold change is 1.06 (inactive).

For `CCOC(=O)c1ccc(-c2c(C(F)(F)F)oc3cc(O)c(CC)cc3c2=O)o1`, the fold change was -2.58 (active).

As for `Cc1nc2cc(-c3ccccc3)nn2c(C)c1CCC(=O)NC(C)c1ccc2c(c1)OCCO2` (stereo not given), the fold change was -3.95 (active).

Turning to `COc1ccccc1N1CCN(S(=O)(=O)c2cccc3cccnc23)CC1`, the fold change was -1.29 (inactive).

For the compound `CCOC(=O)c1cc2cc(Cl)ccc2oc1=O`, the fold change was 1.32 (inactive).

With `CS(=O)(=O)Nc1ccc(C2=NN(C(=O)c3ccco3)C(c3ccco3)C2)cc1` (stereo not given), the fold change was 1.01 (inactive).

As to `Cc1ccc(S(=O)(=O)N2N=C(c3ccc(NS(C)(=O)=O)cc3)CC2c2ccco2)cc1` (stereo not given), the fold change was -1.45 (inactive).

Consider `CC(C)C(NS(=O)(=O)c1cccc2nsnc12)C(=O)N1CCCCCC1` (stereo not given), for which the fold change is 1.11 (inactive).

In the case of `CC(C)CNC(=O)CCN1C(=O)c2ccccc2S1(=O)=O`, the fold change is -2.25 (active).

On to `Cc1ccc(-c2nnc3c4ccccc4c(C)nn23)cc1S(=O)(=O)NCC1CCCO1` (stereo not given), for which the fold change is 1.3 (inactive).

Consider `Cc1cc(C(=O)N2CCC(C)CC2)on1`, for which the fold change was 1.62 (inactive).

For `CC(C)Cc1nnc(NC(=O)CSc2nc(N)cc(=O)[nH]2)s1`, the compound was classed as active.

With `COc1cc2c(c(OC)c1OC)C(c1cccnc1)CC(=O)N2` (stereo not given), the fold change was -1.07 (inactive).

On to `CCOc1ccc2[nH]c(C)c(CN3CC4(C)CC3CC(C)(C)C4)c(=O)c2c1` (stereo not given), for which the fold change was -1.96 (inactive).

As to `COc1cccc(-c2nc(S(=O)(=O)c3ccc(C)cc3)c(N(C)C)o2)c1`, the fold change was -1.82 (inactive).

For the compound `O=C(O)CN1C(=O)/C(=C\c2ccc(-c3ccccc3)o2)SC1=S`, the fold change was -1.88 (inactive).

For `CN(CC(=O)NCc1ccco1)S(=O)(=O)c1ccc2c(c1)c(=O)n(C)c(=O)n2C`, the fold change was -1.15 (inactive).

As for `CCCCN(C)C(=O)Cn1c(=O)oc2cc(S(=O)(=O)N3CC(C)CC(C)C3)ccc21` (stereo not given), the fold change was 1.08 (inactive).

As to `NC(=O)C1CCN(C(=O)CCCc2nnc3n4nc(-c5ccccc5)nc4c4ccccc4n23)CC1`, the fold change is -1 (inactive).

`COc1ccc(-c2nc(CSc3nc4ccncc4[nH]3)c(C)o2)cc1`: the fold change was -1.53 (inactive).

Take `CC(=O)c1sc2nc(-c3ccc(Br)cc3)cn2c1C`: the fold change is -17 (active).

As to `CCc1nc2c(cnn2-c2ccc(F)cc2)c(=O)n1-c1ccc(OC)c(Cl)c1`, the fold change was 1.04 (inactive).

In the case of `CCc1ccc2c(c1)c1n[nH]c(=S)nc1n2C`, the fold change is -1.88 (inactive).

Consider `CCOc1cccc2cc(S(=O)(=O)c3ccc(C(C)(C)C)cc3)c(=O)oc12`, for which the fold change was -1.2 (inactive).
